# Experimental data reported in the supplement of paper PMC8728848.
# The entries come from a sample that favours the strongest signals as a whole.
# Key:
# Experiment in all cases: glycan array binding signal (z-score within array); higher = stronger binding
# Conditions in all cases: glycan notation: IUPAC condensed, linker removed
# [1] = target: GalNAc(b1-3)Gal(a1-4)Gal(b1-4)GlcNAc
# Procedure, shortened: (§1)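 Glycan array data were curated from 3228 arrays in the Consortium for Functional Glycomics database and kept only where the protein sequence was available. Glycan names were converted to IUPAC-condensed notation, and columns mapping to the same glycan were averaged. The binding signal is a within-array Z-score, averaged across arrays of the same protein sequence at different concentrations or buffers and across linkers. Negative Z-scores can be read as non-binding.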
# [2] = target: GalNAc(b1-3)Gal(a1-4)Gal(b1-4)GlcNAc(b1-3)Gal(b1-4)Glc
# Procedure, shortened: as §1
# GalNAc6S(b1-4)GlcNAc = target: GalNAc6S(b1-4)GlcNAc
# Procedure, shortened: as §1
# [3] = target: GlcNAc(a1-4)Gal(b1-4)GlcNAc
# Procedure, shortened: as §1
# [4] = target: GlcNAc(b1-2)[GlcNAc(b1-4)]Man(a1-3)[GlcNAc(b1-4)][GlcNAc(b1-2)Man(a1-6)]Man(b1-4)GlcNAc(b1-4)GlcNAc
# Procedure, shortened: as §1
# [5] = target: GlcNAc(b1-3)Gal(b1-4)GlcNAc(b1-3)Gal(b1-4)GlcNAc(b1-2)[GlcNAc(b1-3)Gal(b1-4)GlcNAc(b1-3)Gal(b1-4)GlcNAc(b1-6)]Man(a1-6)[GlcNAc(b1-3)Gal(b1-4)GlcNAc(b1-3)Gal(b1-4)GlcNAc(b1-2)Man(a1-3)]Man(b1-4)GlcNAc(b1-4)[Fuc(a1-6)]GlcNAc
# Procedure, shortened: as §1
# [6] = target: GlcNAc(b1-3)Gal(b1-4)GlcNAc(b1-3)Gal(b1-4)GlcNAc(b1-3)Gal(b1-4)GlcNAc(b1-2)Man(a1-3)[GlcNAc(b1-3)Gal(b1-4)GlcNAc(b1-3)Gal(b1-4)GlcNAc(b1-3)Gal(b1-4)GlcNAc(b1-2)Man(a1-6)]Man(b1-4)GlcNAc(b1-4)[Fuc(a1-6)]GlcNAc
# Procedure, shortened: as §1
# [7] = target: GlcNAc(b1-3)Gal(b1-4)GlcNAc(b1-3)Gal(b1-4)GlcNAc(b1-3)Gal(b1-4)GlcNAc(b1-3)Gal(b1-4)GlcNAc(b1-2)Man(a1-3)[GlcNAc(b1-3)Gal(b1-4)GlcNAc(b1-3)Gal(b1-4)GlcNAc(b1-3)Gal(b1-4)GlcNAc(b1-3)Gal(b1-4)GlcNAc(b1-2)Man(a1-6)]Man(b1-4)GlcNAc(b1-4)[Fuc(a1-6)]GlcNAc
# Procedure, shortened: as §1
# [8] = target: GlcNAc(b1-3)Gal(b1-4)GlcNAc(b1-6)[Gal(b1-3)]GalNAc
# Procedure, shortened: as §1
# GlcNAc(b1-3)GalNAc = target: GlcNAc(b1-3)GalNAc
# Procedure, shortened: as §1
# GlcNAc(b1-6)GalNAc = target: GlcNAc(b1-6)GalNAc
# Procedure, shortened: as §1
# Kdn(a2-3)Gal(b1-4)GlcNAc = target: Kdn(a2-3)Gal(b1-4)GlcNAc
# Procedure, shortened: as §1
# [9] = target: Man(a1-2)Man(a1-3)[Man(a1-2)Man(a1-6)]Man
# Procedure, shortened: as §1
# [10] = target: Neu5Ac(a2-3)Gal(b1-3)GalNAc(b1-4)[Neu5Ac(a2-8)Neu5Ac(a2-3)]Gal(b1-4)Glc
# Procedure, shortened: as §1
# [11] = target: Neu5Ac(a2-3)Gal(b1-3)GlcNAc(b1-6)GalNAc
# Procedure, shortened: as §1
# [12] = target: Neu5Ac(a2-3)Gal(b1-4)GlcNAc(b1-3)Gal(b1-4)GlcNAc(b1-2)Man(a1-3)[Neu5Ac(a2-3)Gal(b1-4)GlcNAc(b1-3)Gal(b1-4)GlcNAc(b1-2)Man(a1-6)]Man(b1-4)GlcNAc(b1-4)GlcNAc
# Procedure, shortened: as §1
# [13] = target: Neu5Ac(a2-3)Gal(b1-4)GlcNAc(b1-3)Gal(b1-4)GlcNAc(b1-6)[Gal(b1-3)]GalNAc
# Procedure, shortened: as §1
# [14] = target: Neu5Ac(a2-3)Gal(b1-4)GlcNAc(b1-6)GalNAc
# Procedure, shortened: as §1
# [15] = target: Neu5Ac(a2-3)Gal(b1-4)GlcNAc(b1-6)[Gal(b1-3)]GalNAc
# Procedure, shortened: as §1
# [16] = target: Neu5Ac(a2-3)Gal(b1-4)[Fuc(a1-3)]GlcNAc6S
# Procedure, shortened: as §1
# Neu5Ac(a2-3)GalNAc = target: Neu5Ac(a2-3)GalNAc
# Procedure, shortened: as §1
# [17] = target: Neu5Ac(a2-6)Gal(b1-4)GlcNAc(b1-2)Man
# Procedure, shortened: as §1
# [18] = target: Neu5Ac(a2-6)Gal(b1-4)GlcNAc(b1-2)Man(a1-3)[GlcNAc(b1-2)Man(a1-6)]Man(b1-4)GlcNAc(b1-4)GlcNAc
# Procedure, shortened: as §1
# [19] = target: Neu5Ac(a2-6)Gal(b1-4)GlcNAc(b1-2)Man(a1-6)[GlcNAc(b1-2)Man(a1-3)]Man(b1-4)GlcNAc(b1-4)GlcNAc
# Procedure, shortened: as §1
# [20] = target: Neu5Ac(a2-8)Neu5Ac(a2-3)[Gal(b1-3)GalNAc(b1-4)]Gal(b1-4)Glc
# Procedure, shortened: as §1
# [21] = target: Neu5Gc(a2-3)Gal(b1-3)GlcNAc
# Procedure, shortened: as §1
# [22] = target: Neu5Gc(a2-8)Neu5Gc(a2-3)Gal(b1-4)GlcNAc
# Procedure, shortened: as §1
# [23] = target: Neu5Gc(a2-8)Neu5Gc(a2-6)Gal(b1-4)GlcNAc
# Procedure, shortened: as §1
binder,measurement,setting,value
DC-ASGPR L+GEE (Homo sapiens) (protein) MTRTYENFQYLENKVKVQGFKNGPLPLQSLLQRLRSGPCHLLLSLGLGLLLLVIICVVGFQNSKFQRDLVTLRTDFSNFTSNTVAEIQALTSQGSSLEETIASLKAEVEGFKQERQAGVSELQEHTTQKAHLGHCPHCPSVCVPVHSEMLLRVQQLVQDLKKLTCQVATLNNNGEEASTEGTCCPVNWVEHQDSCYWFSHSGMSWAEAEKYCQLKNAHLVVINSREEQNFVQKYLGSAYTWMGLSDPEGAWKWVDGTDYATGFQNWKPGQPDDWQGHGLGGGEDCAHFHPDGRWNDDVCQRPYHWVCEAGLGQTSQESH,glycan array binding signal (z-score),[1],4.33
same,glycan array binding signal (z-score),[2],4.06
same,glycan array binding signal (z-score),GalNAc6S(b1-4)GlcNAc,1.11
same,glycan array binding signal (z-score),[3],-0.367
same,glycan array binding signal (z-score),[4],-0.37
same,glycan array binding signal (z-score),[5],0.194
same,glycan array binding signal (z-score),[6],-0.283
same,glycan array binding signal (z-score),[7],0.512
same,glycan array binding signal (z-score),[8],-0.411
same,glycan array binding signal (z-score),GlcNAc(b1-3)GalNAc,-0.439
same,glycan array binding signal (z-score),GlcNAc(b1-6)GalNAc,3.71
same,glycan array binding signal (z-score),Kdn(a2-3)Gal(b1-4)GlcNAc,-0.074
same,glycan array binding signal (z-score),[9],-0.348
same,glycan array binding signal (z-score),[10],-0.319
same,glycan array binding signal (z-score),[11],6.64
same,glycan array binding signal (z-score),[12],-0.164
same,glycan array binding signal (z-score),[13],-0.553
same,glycan array binding signal (z-score),[14],3
same,glycan array binding signal (z-score),[15],-0.019
same,glycan array binding signal (z-score),[16],-0.418
same,glycan array binding signal (z-score),Neu5Ac(a2-3)GalNAc,-0.223
same,glycan array binding signal (z-score),[17],0.432
same,glycan array binding signal (z-score),[18],-0.362
same,glycan array binding signal (z-score),[19],-0.328
same,glycan array binding signal (z-score),[20],0.544
same,glycan array binding signal (z-score),[21],-0.017
same,glycan array binding signal (z-score),[22],-0.146
same,glycan array binding signal (z-score),[23],-0.204
